± gives the standard deviation of the averaged measurements.
Assays:
Assay in all cases: cell proliferation (confluence) relative to DMSO control; higher = less growth inhibition
Details in all cases: 5 uM; 6 d
[1] = test system: BT549
In short: (§1)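 Triple-negative breast cancer cell lines were plated at 500 cells per well in 384-well plates. After the cells adhered, each epigenetic chemical probe, dissolved in DMSO, was added at a final 5 μM for 6 d. Confluency was imaged in an IncuCyte ZOOM (×10 objective, phase-contrast) and analysed with Incucyte 2016 software. Each plate held four replicate wells per compound plus DMSO wells, and confluence was normalised to DMSO control.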

[2] = test system: CAL120
In short: as §1

[3] = test system: HCC1143
In short: as §1

[4] = test system: HCC1395
In short: as §1

[5] = test system: HCC153
In short: as §1

[6] = test system: HCC1806
In short: as §1

[7] = test system: HCC38
In short: as §1

[8] = test system: HCC70
In short: as §1

[9] = test system: Hs578-T
In short: as §1

[10] = test system: MB157
In short: as §1

[11] = test system: SUM149-PT
In short: as §1

[12] = test system: SUM159-PT
In short: as §1

Row | SMILES | cell proliferation [1] | cell proliferation [2] | cell proliferation [3] | cell proliferation [4] | cell proliferation [5] | cell proliferation [6] | cell proliferation [7] | cell proliferation [8] | cell proliferation [9] | cell proliferation [10] | cell proliferation [11] | cell proliferation [12]
1 | CCOC(=O)CCNc1cc(N2CCc3ccccc3CC2)nc(-c2cccnc2)n1 | 99.38 ± 0.4% | 94.6 ± 4.8% | 99.33 ± 0.49% | 99.887 ± 0.094% | 82.7 ± 3.2% | 99.75 ± 0.15% | 99.31 ± 0.31% | 98 ± 1.6% | 96.1 ± 2.3% | 96.1 ± 2.9% | 96 ± 3.5% | 99.982 ± 0.0074%
2 | CC(C)N(CCCNC(=O)Nc1ccc(C(C)(C)C)cc1)C[C@H]1O[C@@H](n2cc(Br)c3c(N)ncnc32)[C@H](O)[C@@H]1O | 99.955 ± 0.014% | 98.5 ± 1.1% | 99.74 ± 0.16% | 99.977 ± 0.024% | 85.8 ± 4.9% | 99.862 ± 0.055% | 99.891 ± 0.042% | 93.6 ± 4.6% | 96.1 ± 1.3% | 89.1 ± 3.2% | 76 ± 6.9% | 99.997 ± 0.0024%
3 | CC(C)Oc1ccc(-c2c[nH]cc2CN(C)CCO)cc1 | 97.58 ± 0.92% | 97.5 ± 1.6% | 96.98 ± 0.82% | 99.978 ± 0.011% | 61.5 ± 8.3% | 81.7 ± 3.2% | 99.55 ± 0.37% | 97.3 ± 1.8% | 97.16 ± 0.64% | 94.2 ± 3.9% | 74 ± 11% | 99.986 ± 0.014%
4 | O=C(NCC(=O)N1CCCC1)Nc1ccc2cnccc2c1 | 97.4 ± 1.4% | 98.79 ± 0.98% | 97.5 ± 2% | 99.815 ± 0.096% | 63 ± 9.2% | 82.8 ± 2.7% | 99.873 ± 0.048% | 94.9 ± 5.1% | 96.4 ± 1.6% | 94.3 ± 5.8% | 76.9 ± 9.1% | 99.995 ± 0.0035%
5 | Clc1cc2c(NC3CCCC3)nnc(-c3ccncc3)c2cc1Cl | 99.863 ± 0.055% | 83.4 ± 7.1% | 99.1 ± 1.1% | 99.965 ± 0.029% | 87.7 ± 5.4% | 98.95 ± 0.87% | 99.63 ± 0.21% | 99.12 ± 0.58% | 97.48 ± 0.54% | 98.8 ± 1.5% | 64.6 ± 19% | 99.992 ± 0.0029%
6 | Cn1cc(CCn2cnc(-c3cnn(C)c3)c2-c2ccc(C#N)cc2)cn1 | 98.99 ± 0.43% | 97.56 ± 0.71% | 98.1 ± 2.2% | 99.977 ± 0.017% | 58.1 ± 13% | 76.7 ± 11% | 99.38 ± 0.67% | 85.1 ± 8.9% | 97.89 ± 0.77% | 62.6 ± 28% | 92.6 ± 3.4% | 99.988 ± 0.012%
7 | O=C(NC[C@H](O)CN1CCc2ccccc2C1)c1ccnc(NC2CCC2)c1 | 81.4 ± 7.7% | 90 ± 7.5% | 75.1 ± 4.7% | 99.47 ± 0.48% | 37.2 ± 9.6% | 37.5 ± 4.5% | 67.8 ± 1.2% | 95 ± 2% | 89.7 ± 4.3% | 66.5 ± 2.1% | 36.7 ± 2.9% | 99.876 ± 0.038%
8 | CN(C)[C@H]1CN(C2CCc3cccc(F)c32)C[C@@H]1c1ccc(N2CCN(S(C)(=O)=O)CC2)cc1 (stereo partly specified) | 99.839 ± 0.071% | 91.9 ± 3.3% | 99.22 ± 0.33% | 99.91 ± 0.14% | 83.7 ± 2.5% | 99.14 ± 0.58% | 99.71 ± 0.21% | 82.3 ± 13% | 97.33 ± 0.62% | 91.6 ± 4.3% | 87.8 ± 10% | 99.996 ± 0.0017%
